# Assay results reported in the supplement of paper PMC6555819.
# Test system: VDR:RXRa (NR concentration 270 nM, RXRa partner concentration 90 nM)
# Test: PBM binding z-score (relative to random genomic background probes); higher = stronger binding; sequences stand for … in GC…GCGATTGACAGCGTAGAATGAAGG
# Method: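 Protein-binding microarray (Agilent 4x180K custom design, double-stranded 60-nt probes: 5' GC cap, 34-nt variable region, 24-nt constant primer region; full probe sequence given). Purified or IVT nuclear receptor:RXRα heterodimers (3:1 NR:RXRα, mostly 270:90 nM) or homodimers were incubated for 1 h in PBS with 2% milk and no ligand, then detected with Alexa488 antibodies. Fluorescence from o1-orientation probes (~5 replicates averaged) was converted to z-scores against 500 random hg19 background probes. Variable regions are seed direct-repeat (DR0–DR5) sites, all their single-nucleotide variants and half-site ablations.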
row,Sequence,PBM binding z-score
1,GTACCAAGGTTAATAGGTCGTTGATGAGTAGGCG,2.23
2,GGGACTGGGGCATCAGCAGGTTACCATAACTTAA,0.674
3,TTACCAAGGTGAGCTGAGGTCGTCGATCCAACTC,3.49
4,TCTTGTAGATCAACAGGAGGTTAAGACAGATCGA,0.563
5,AGAATGACGTTACCAAAGATCAGGGAAACGCTTG,-0.434
6,TAGCCTAGGTCATGGGCCAGAATACCACGCGAAC,1.91
7,CCTAGCAGGCCAATCTCGGTCACTCAAGGCTTGA,-0.37
8,GCTTGGAGATCAAGGTTAAGAAAGACTAAGCTAA,0.128
9,TCTTGTATATCAGCAGGTTAAGAAAGCTGGCCAA,0.851
10,ATATGTAGGTTACATCAGGGTCATTCAGGCTATG,5.14
11,TAGCCTAGGTCATGAGGGCCAGTATAGTGTCGGC,3.51
12,ATCGAAAGGTCGAATGTGAGTATACCCACCCGAA,2.84
13,CTACCATGGTGAACAAGGTCGTTGATTACTATTC,3.04
14,GCTTACGGGGCAAAGGTTATAGCATGAATAGAAT,2.08
15,AATACAGGGTCATCGTTGGCCAGAGTACGCACAG,5.13
16,TCTTGTACATCAAGCAGGTTAAGAAAGCCTGAGT,0.528
17,TCTGCTAGGTCAACGATGCTCAGCTAATCTGCTA,1.15
18,CCTACTGGGCCAAGGTCGTTGATCAGTCAAAGCA,0.505
19,CGTCCAAGGTCAAAGGGCAGTGAAGAGATGACGG,4.65
20,CCAGAGAGGTGAGAAGGTAACTCAGCCTCGATTA,0.23

row,Sequence,PBM binding z-score
1,TCATATAGGTAAGACAGGTGAAAGTCGGCATCTA,0.987
2,CGAATTAGGTCAGAACAGGACAGTGAAGGATGAT,0.932
3,CGTCCAAGGTCAGAGAGGGCAGTGAATGCCGAGT,6.5
4,GCTACCAGGCCATTTGGGTCACTCAATGACGGGC,1.36
5,CCTAGTTGGTGAAGGTCACACACGCTATAGGTAC,3.4
6,GCGAATGGGGCATCAGCAGGTTACCATAACTTAA,-0.212
7,CAAACTAGGTCAAGAGGTCAAAGCCCGCTTCCCG,5.9
8,TCTTGTAGATTAAAGGTTAAGAAAGCCGAAGCCT,1.09
9,AATAGAGGGTCATCGTAGGCCAGAGTACGCACAG,4.64
10,TCTAGTTGGTCACGGAGGTCAAACACGACGGGTA,6.21
11,CGAACTAGATCAAGGACAGTGAATCTCCGCACGC,-0.37
12,AGTCAAAGTTCACTCGGTAACGTAAGATTCAGCT,4.31
13,CCTGCTATGTCATGGTCAGCTAATCTACAGTATG,-0.0549
14,TCGAGTAGGATACCAATGGGGCATTCAGCTTTCT,-0.497
15,TTACCAAGGCGAAAGGTCGTTGATGCACGCCTTG,1.65
16,CGTCCAAGGTCAGCAGGTCAGTGGAAGCGACGTG,3.82
17,CAAACTAGGTCACCGGAAGGTCAAAATCCGCATG,5.69
18,TCTTGTTGGTCACGGAGGTCACACACGACGGGTA,6.07
19,TCTGCAAGGTCAGTTGGTCAGCTAACGAGCTGCC,2.19
20,TCTGCTAGGTCAACGATGGACAGCTAATCTGCTA,1.21
